Source: PubChem
CBX7 AlphaScr: inhibitors of human CBX7 binding to H3K27me3 peptide | O95931 | AlphaScreen His6-CBX7 / biotin-H3K27me3 peptide binding; active compounds read low | normalised signal (fraction of DMSO) (concentration not given with the values) | hit rate 1.1% among 66,000 | AID 1224903; in the data active means normalised signal below about 0.5
Target sequence (O95931 whole entry, looked up): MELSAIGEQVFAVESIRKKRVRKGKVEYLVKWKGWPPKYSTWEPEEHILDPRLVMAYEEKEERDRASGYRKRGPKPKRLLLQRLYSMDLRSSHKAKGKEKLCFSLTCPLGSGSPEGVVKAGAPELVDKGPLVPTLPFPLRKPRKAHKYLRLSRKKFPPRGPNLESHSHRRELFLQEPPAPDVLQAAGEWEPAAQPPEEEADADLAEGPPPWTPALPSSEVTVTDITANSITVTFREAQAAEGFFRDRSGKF
* = called active by the depositor; ! = a repeat was not active. This excerpt belongs to a sample that is enriched for hits.

SMILES	CBX7 AlphaScr
COc1ccc(CNc2ccc3c(c2)ncn3C)cc1OC	1
O=C(CN1C(=O)CCSc2ccccc21)NCCN1CCCCCC1	1.1
Cc1ccc(CNC(=O)c2cc(-c3ccccc3)nc3ccccc23)cc1	0.98
CCOC(=O)c1cnc2c(C(F)(F)F)cccc2c1NCCc1ccccc1	1.6
COc1ccc(C2C(=O)N(C3CCCCC3)CC(=O)N2Cc2ccc(F)cc2)cc1OC (stereo unspecified)	1
COc1ccc(C(=O)Nc2c(C(=O)Nc3ccccc3F)oc3ccccc23)cc1	1.2
COc1cccc(Nc2nc(-c3ccc(Cl)c(Cl)c3)cs2)c1	0.44*
Cc1n[nH]c(C)c1CCCCCOc1ccccc1F	1.1
Oc1ccc(-c2nc(-c3ccccc3)c(-c3ccc(Br)cc3)[nH]2)cc1	0.46*
COc1ccc(N(CC(=O)O)S(=O)(=O)c2ccc3[nH]c(=O)c(=O)[nH]c3c2)cc1	1
CCOc1cc2c(cc1OCC)C1C(C(=O)Nc3ccccc3C)c3ccccc3C(=O)N1CC2 (stereo unspecified)	1.1
CCN(CCCNC(=O)CN1C(=O)COc2ccc(C(C)(C)C)cc21)c1cccc(C)c1	0.27*
CCCn1c(CCNC(=O)c2ccccc2OC)nc2ccccc21	1
Cc1ccc(-c2csc(Nc3ccc(Cl)cc3)n2)cc1C	0.31*!
O=C(Nc1ccc2[nH]c(=O)[nH]c2c1)c1ncn[nH]1	0.39*
O=C1CN(C(=O)COc2ccccc2)C(c2ccccc2)c2cc(Cl)ccc2N1 (stereo unspecified)	0.76
COc1ccc(OC)c(NC(=O)c2c(NCc3ccncc3)sc3c2CCC(C)C3)c1 (stereo unspecified)	0.65
Cc1ccc(-c2ccc(=O)n(CCC(=O)NC3CC3)n2)cc1	0.99
O=C(NC(c1ccccc1)c1ccccc1)C1CCCN1S(=O)(=O)c1cccc2cccnc12 (stereo unspecified)	0.93
COc1ccccc1CNS(=O)(=O)c1ccc2[nH]cc(C(=O)O)c(=O)c2c1	0.71
CN(C1CCCCC1)S(=O)(=O)c1ccc(C(=O)Nc2ccc(-c3nc4ccccc4[nH]3)cc2)cc1	1
c1ccc(-c2nnc3ccc(N4CCCC4)nn23)cc1	0.94
Cc1ccc(Nc2c(-c3ccccc3)nc3ccc(C)cn23)cc1	1.2
CCN(Cc1ccccc1)C(=O)Cn1nc(Cc2cccnc2)c2ccccc2c1=O	0.97
COC(=O)c1c[nH]n2c(=O)c(Cc3cccc(Cl)c3)c(C)nc12	0.98
SMILES	CBX7 AlphaScr
Cc1c(Cl)cccc1Nc1nc(-c2cccnc2)cs1	0.88
CCOc1ccc(CNc2ccc3c(c2)ncn3-c2ccc(OC)cc2)cc1	0.75
COc1ccccc1CNC(=O)c1cnc(Nc2ccc(C)c(Cl)c2)c2ccccc12	1.2
COc1cccc(C(=O)Nc2cc(-c3nc4cc(C)cc(C)c4o3)ccc2C)c1	1
COc1ccc(CN2C(=O)c3cccnc3C2Nc2cc(Cl)ccc2OC)cc1 (stereo unspecified)	0.0053*
CCN(CC)CC(=O)Nc1c2c(nc3c1CCC3)CCC2	1
CCOc1cccc(CNc2ccc3[nH]c(=O)[nH]c3c2)c1OCc1ccc(Cl)cc1	0.44*
COCc1nnc(NC(=O)c2ccc(S(=O)(=O)N3CCCCC3C)cc2)o1 (stereo unspecified)	0.74
CCn1cc(C(=O)Nc2cccc(Cl)c2)c(=O)c2ccc(C)nc21	1.1
Clc1ccc(Nc2c(-c3ccccn3)nc3ccc(Cl)cn23)cc1	0.92
COC(=O)c1c[nH]n2c(=O)c(Cc3cccc(C)c3)c(C)nc12	1.1
Cc1cccc(NC(=O)C2CCN(S(=O)(=O)c3cccnc3)CC2)c1C	1.1
CCN(Cc1ccccc1)S(=O)(=O)c1ccc2oc(C(=O)O)c(C)c2c1	1.2
CCOC(=O)c1[nH]cnc1C(=O)Nc1ccccc1	1
CCN(Cc1ccccc1)S(=O)(=O)c1ccc(C(=O)Nc2nnc(C)o2)cc1	0.0031*
CCc1nc(C)ccc1OCC(=O)NCCCN(C)C	0.48*
Cc1cc(=O)n2ccc(CN3CCCCC3)c(O)c2n1	0.0042*
Cc1n[nH]c(C)c1CCCCCCOc1ccc(F)cc1	1
CCc1ccc2oc(-c3cccc(NC(=O)c4ccc(C)cc4)c3)nc2c1	1.1
